# Rows were chosen to be rich in hits. Some 12% of all compounds tested hit in one or more screens of this group.
# Sm TGR block = inhibitors of Schistosoma mansoni thioredoxin glutathione reductase; purified TGR, DTNB reduction, TNB absorbance 405 nm; Potency, µM (doses to about 114 µM), inactives show at the highest dose activity change, negative = inhibition, actives largely listed as inhibitors; hit rate 3% among 360,000; Q962Y6; AID 485364; also: potency is read from the fitted curve at half-maximal effect; % is scaled to controls: 0 for no effect and ±100 for the full control effect; nearly all actives have a fitted effect of over 60% in size
#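 Kinetic colorimetric format: TGR-catalysed, NADPH-driven DTNB reduction monitored via TNB absorbance. Enzyme dispensed at 20 nM; compound exposure 15 min at room temperature before reaction start.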
# Pf growth 96h = inhibits malaria parasite growth, 96 h; P. falciparum luciferase reporter growth, 96 h; Potency, µM (highest dose often 28.7 µM), inactives show at the highest dose activity change, negative = inhibition, hits mostly inhibitors; hit rate 6.9% among 320,000; AID 504834; also: potency is read from the fitted curve at half-maximal effect; % is scaled to controls: 0 for no effect and ±100 for the full control effect
#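 Readout is luminescence from an integrated firefly luciferase in P. falciparum. Red cells, 2% hematocrit and 0.05% parasitemia final, were cultured with compound through two parasite generations (96 hours) at 37 C, 5% CO2.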
# SARS PLpro yeast-1 = inhibitors of SARS-CoV papain-like protease in yeast; S. cerevisiae expressing SARS-CoV PLpro, growth rescue; Potency, µM (titrated, usually from 32.9 µM), inactives show top-dose activity, positive = growth rescue, actives largely listed as activators; hit rate 0.19% among 330,000; AID 485353; calls by dose curve; also: potency is read from the fitted curve at half-maximal effect; 0% is about no effect; nearly all actives have a fitted effect of over 55% in size
# Pf growth 48h = inhibits P. falciparum growth in the first generation, 48 h | Potency, µM (series often up to 28.7 µM), for the others: at the highest dose activity change, negative = inhibition, most hits filed as inhibitors | hit rate 5.9% among 310,000 | AID 504832 | P. falciparum luciferase growth in erythrocytes, 48 h; also: potency is read from the fitted curve at half-maximal effect; % is scaled to controls: 0 for no effect and ±100 for the full control effect
#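 Compounds are pin-transferred into medium, infected erythrocytes (2% hematocrit, 0.1% parasitemia final) are added, and plates sit one parasite generation at 37 C in 5% CO2. Detection reagent is then added and luminescence measured.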
# SARS PLpro yeast-2 = Inhibits SARS-CoV PLP in yeast, hit validation; shares compounds with SARS PLpro yeast-1; yeast expressing SARS-CoV PLpro, growth phenotype rescue; calls only; hit rate 19% among 1,000; AID 652038; call rule not given here
# * marks the source's active call; other numbers are inactive results; i = inactive; ? = inconclusive; . = no result given; + = active, no number; [ ] = remark or other dose. Unless noted, calls follow the shape of the dose curve; as a rule, active = well fitted curve in the direction sought with a large enough effect; inconclusive = small, poorly fitted or top-dose-only effect, or another doubt; inactive = no such curve, though single readings can be large; an effect the other way counts as inactive or inconclusive.
SMILES,Sm TGR block,Pf growth 96h,SARS PLpro yeast-1,Pf growth 48h,others
Cc1ccc(NC(=O)CSc2ncccc2C(=O)Oc2cccc([N+](=O)[O-])c2)cc1Cl,0%,?,?,71%,SARS PLpro yeast-2=i
CC(C)N(Cc1ccccc1)C(=O)/C=C/c1ccccc1[N+](=O)[O-],-12%[57.1 µM],-4%,0%,10µM*,
Cc1nnc(SCc2ccc(Cl)cc2)c2cc3occc3n12,4%,.,.,.,
Cc1cc(/C=N/n2c(COc3ccccc3)nc3ccccc3c2=O)c(O)c([N+](=O)[O-])c1,-5%,0%,2.5µM*,0%,SARS PLpro yeast-2=+
CCC(=O)Nc1nonc1-c1nc2ccccc2n1Cc1ccccc1,-1%,.,-3%,?,
Cc1ccccc1N1CC(C(=O)Nc2ccc(Br)cc2)CC1=O (stereo not drawn),7%,.,.,.,
CN(C)C(Cc1ccccc1)C(=O)c1ccc(-c2ccccc2)cc1 (stereo not drawn),-24%,?,3.2µM*,.,SARS PLpro yeast-2=i
O=C(Nc1cccc(CNCCc2c[nH]c3ccccc23)c1)c1ccccc1Cl,?,?,0%,?,
COC(=O)c1c(C)oc2ccc(N(C(=O)Oc3ccccc3)S(=O)(=O)c3ccc(C(C)(C)C)cc3)cc12,-1%,.,.,.,
COCCNC(=O)c1ccc(CS(=O)(=O)c2ccc(C)cc2)o1,35µM*,44%,?,.,SARS PLpro yeast-2=i
COc1cc(/C=N/NC(N)=S)ccc1OCc1ccc(C)cc1,0%,?,?,?,SARS PLpro yeast-2=+
O=C(N/N=C/c1ccccc1OC(F)F)c1cc(-c2ccncc2)nc2ccccc12,-1%,?,13µM*,?,SARS PLpro yeast-2=+
COc1cc(NC(=O)c2cccc([N+](=O)[O-])c2C)ccc1NC(=O)c1ccco1,4%,0%,2.8µM*,24%,SARS PLpro yeast-2=i
CC(=O)N1CCCN(Cc2nc(C3(c4ccc(C)cc4)CCCC3)no2)CC1,-30%,-14%,0%,-7%,
CC(C)Nc1nc(Cl)nc(Nc2ccccc2)n1,-7%,?,15%,60%,
O=C(NCc1nc2ccccc2[nH]1)C1=C[C@@H](C2CCCCC2)C[C@@H](OCCCCO)O1,-9%,?,-3%,?,
O=C(/C=C/c1ccc(F)cc1)NCCc1ccc2c(c1)OCCO2,-2%,-5%,4µM*,-5%,SARS PLpro yeast-2=i
O=C(COC(=O)CC1CCCC1)Nc1cccc(F)c1,-6%,-3%,?,25%,SARS PLpro yeast-2=i
CCC(=NNC(=O)c1ccc2c(c1)nc(C)n2CC)c1cc(F)ccc1O,.,.,10µM*,.,SARS PLpro yeast-2=i
CC(=O)Nc1ccc(NC(=S)Nc2ccccc2)cc1,-33%,-1%,-7%,12%,
Cc1nnsc1C(=O)N/N=C/c1ccc2ccccc2c1O,-2%,3.3µM*,1µM*,2.6µM*,SARS PLpro yeast-2=i
COc1nc(-c2ccc(C)cc2)ccc1-c1noc(-c2cccnc2)n1,11%,12µM*,8%,23%,
CCOc1ccc(S(=O)(=O)Nc2nc3ccccc3nc2N2CCN(C)CC2)cc1,-13%,3.7µM*,8%,7%,
Cc1cc(C(=O)N/N=C/c2cc(Cl)cc([N+](=O)[O-])c2O)c2ccccc2n1,-1%,-27%,2.2µM*,14%,SARS PLpro yeast-2=i
CC(C(Sc1ccccc1N)c1ccccc1)[N+](=O)[O-] (stereo not drawn),0%,0%,-21%,2.6µM*,
SMILES,Sm TGR block,Pf growth 96h,SARS PLpro yeast-1,Pf growth 48h,others
COc1cc(OC)cc(C(=O)N[C@H](C(=O)OCC(=O)Nc2cccc(F)c2)C(C)C)c1,10%,-4%,3.5µM*,19%,SARS PLpro yeast-2=i
O=C(Nc1nnc(Cc2ccccc2)s1)Nc1ccccc1F,2%,15µM*,?,-39%,SARS PLpro yeast-2=+
CCCCc1ccc(NC(=O)CSC2=NN3CCCC(=O)N=C3S2)cc1,0%,2.1µM*,-1%,-4%,
COc1cccc(Nc2nc3ccc(C)cc3nc2-n2nc(C)cc2C)c1,9%,.,.,.,
CCOc1ccc(NC(=O)N(C)CCc2c(C)nn(C)c2C)cc1,1%,.,.,.,
O=C(c1ccccc1)N1CCC2(CC1)OCCO2,-1%,32%,-1%,31%,
CSc1ccc(CN2CCN(CCC(C)C)C(CCO)C2)cc1 (stereo not drawn),4%,1%,2%,?,
CCOc1ccc(C(=O)Nc2ccc(NC(=O)c3cccs3)cc2)cc1[N+](=O)[O-],-2%,61%,4µM*,26%,SARS PLpro yeast-2=+
CCCN(CCC)C(=O)c1ccc2c(=O)n(Cc3ccco3)c(=S)[nH]c2c1,?,0%,0%,-16%,
CCc1ccc(CNC(=O)CCCn2nc(C)n3ccnc3c2=O)cc1,-15%,?,?,16%,SARS PLpro yeast-2=i
Cc1cccc(C)c1NC(=O)Cn1c(=O)n(CCC(=O)NCc2ccc3c(c2)OCO3)c(=O)c2sccc21,-3%,.,.,.,
CC1CCN(C(=O)c2ccc3ccccc3c2)CC1,-19%,?,-3%,-35%,
COc1ccc(-n2ncc3c2CC(C)(C)CC3NC(=O)CCCN2CCCC2=O)cc1 (stereo not drawn),-1%,26%,5%,-9%,
COc1cc(OC)cc(-c2nc3ccccc3c(=O)n2OC(=O)c2ccccc2C)c1,7%,-2%,?,19%,SARS PLpro yeast-2=+
O=C(CSc1n[nH]c(=O)n1C1CC1)c1c[nH]c2ccccc12,-14%,-27%,-5%,8%,
O=C(N/C(=C\c1cccnc1)C(=O)N1CCOCC1)c1cccc(Br)c1,13%,?,3%,-16%,
CN(C)c1ccc(C(=O)/C=C/c2ccco2)cc1,45µM*,100%,-38%,169%,
O=C(NCC(c1ccc2c(c1)OCO2)N1CCN(c2ccccc2)CC1)c1ccccc1 (stereo not drawn),12%,.,.,.,
N#Cc1ccccc1-c1csc(N2CCC(C(N)=O)CC2)n1,.,7%,.,9%,
CS(=O)(=O)N1CCN(c2ccccc2NC(=O)C(c2ccccc2)c2ccccc2)CC1,3%,.,1%,10µM*,
Cc1ccc(OCCC(=O)N(CC(=O)Nc2ccccc2C(F)(F)F)Cc2ccco2)cc1,-9%,?,-2%,?,
O=C(c1cc2cc(Br)ccc2[nH]1)N1CCC2(CC1)OCCO2,-16%,?,-3%,?,
CC(=O)Oc1ccc(C(=O)[C@H]2[C@H]3C(=O)N(c4ccc5ccccc5c4)C(=O)[C@H]3[C@@H]3C=CC=NN32)cc1,-1%,219%,3.2µM*,26%,SARS PLpro yeast-2=i
CCc1ccc(-c2csc(NC(=O)C3=COCCO3)n2)cc1,-2%,306%,-3%,223%,
CC(=O)Nc1cccc(-c2nnc(-c3ccccc3)o2)c1,2%,.,?,28%,SARS PLpro yeast-2=?
CCOC(=O)c1c(-c2ccccc2)oc2ccc(OCc3ccccc3Br)cc12,-10%,.,.,.,
CCC(=O)Nc1ccc(-c2nnc3c4ccccc4c(C)nn23)cc1,6%,.,.,.,
O=C(CSc1nnc(-c2ccccc2)n1Cc1ccccc1)NNC(=O)c1ccccc1O,0%,2%,5µM*,23%,SARS PLpro yeast-2=i

# Assay outcomes: PubChem BioAssay, National Center for Advancing Translational Sciences (NCATS)
